A selection: hits, their analogues and other compounds. The true share with any hit is near 19%.
MCF10A rerep – DNA re-replication induction in MCF 10a cells; MCF 10A DNA re-replication, Hoechst nuclear intensity, 48 h; Potency, µM (titrated, usually from 46.1 µM), most hits filed as activators; actives 2.9% (n = 350,000); AID 624296; also: nearly all actives have a fitted effect of over 50% in size
IL1B secr inh – blocks inflammasome-driven IL-1 beta release | THP-1 LPS/ATP IL-1B secretion, AlphaLISA, 16 h; active compounds read low | activity change, % at 57.5 µM | actives 4.7% (n = 360,000); in the data active = activity change below about -50%; inconclusive = mostly about -30% to -49%
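Secreted IL-1B measured by AlphaLISA bead assay after 16 h compound exposure of THP-1 cells; compounds (final up to 57.5 uM) added 1 h before LPS (250 ng/mL) and ATP (1.25 mM) stimulation; lower signal means less secretion.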
DT40 TDP1 no CPT – qHTS for Inhibitors of human tyrosyl-DNA phosphodiesterase 1 (TDP1): qHTS in cells in absence of CPT; DT40 Tdp1-/- hTDP1 cells, no CPT, ATP luminescence, 48 h; Potency, µM (top dose mostly 46.2 µM), actives largely listed as inhibitors; actives 15% (n = 420,000); also: nearly all actives have a fitted effect of over 55% in size
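Seeded 400 DT40-hTDP1 cells/well (vehicle DMSO, no 20 nM CPT); pinned compounds; ≥48 hr at 37 °C; CellTiter-Glo luminescence as viability measure.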
BCR signal inh – inhibitors of chronic active B-cell receptor signaling; ABC-DLBCL IkBa-CBG/CBR reporter, luminescence ratio, 4 h; actives 0.05% (n = 340,000); Potency, µM (titrated, usually from 46.1 µM), actives largely listed as inhibitors; active = well fitted inhibition curve with a large enough effect in the signal ratio, with a control signal flat, not every such curve was filed as active; inconclusive = small, poorly fitted or top-dose-only effect, or effect the other way, or a change in a side signal; the % refers to the signal ratio
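TMD8 human ABC-DLBCL cells with doxycycline-inducible IκBα–green luciferase fusion and unfused red luciferase, in 0.5% FBS medium; compounds up to 46 uM, 4 h at 37C. Green/red luminescence ratio, filter-overlap corrected, fitted to concentration-response curves.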
DT40 TDP1 CPT – growth inhibition of DT40 Tdp1-/-;hTDP1 cells with camptothecin (screen for TDP1 inhibitors); AID 686979; Potency, µM (titrated, usually from 46.2 µM), usual class: inhibitors; chicken DT40 Tdp1-/-;hTDP1 cells + 20 nM CPT, ATP luminescence, 48 h; actives 12% (n = 420,000); also: nearly all actives have a fitted effect of over 55% in size
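Chicken DT40 Tdp1-/- cells complemented with human TDP1, 400 cells/well, exposed to compounds plus 20 nM camptothecin for at least 48 h at 37 C; viability read as ATP content by CellTiter-Glo luminescence.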
SW480 rereplic – inducers of DNA re-replication in SW480 colon cancer cells | SW480 DNA re-replication, Hoechst DNA content imaging, 48 h | Potency, µM (series often up to 46.1 µM), most hits filed as activators | actives 1.8% (n = 340,000); also: nearly all actives have a fitted effect of over 55% in size
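Hoechst fluorescence of nuclei (405 nm excitation, 500-530 nm emission) measured by plate-scanning imager after 48 hr compound exposure at 37 C; re-replication scored as increased number of nuclei with elevated intensity.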
Of the large screens only hits and unclear results are named; the others gave an inactive call. Unless noted, calls follow the shape of the dose curve; as a rule, active = well fitted curve in the direction sought with a large enough effect; inconclusive = small, poorly fitted or top-dose-only effect, or another doubt; inactive = no such curve, though single readings can be large; an effect the other way counts as inactive or inconclusive.

Cc1cc(Nc2nnnn2-c2ccccc2)n(-c2ccccc2)n1	BCR signal inh inconclusive, DT40 TDP1 CPT inconclusive
COc1ccc(-c2cn3c(C)c(C(=O)N4CCN(c5ccccc5F)CC4)sc3n2)cc1	DT40 TDP1 no CPT 18µM, BCR signal inh inconclusive, DT40 TDP1 CPT 23µM
COc1ccc(NS(=O)(=O)c2cccc(C(=O)NCC(c3ccc(OC)cc3)N3CCCC3)c2)cc1 (stereo not given)	IL1B secr inh inconclusive, DT40 TDP1 no CPT inconclusive, BCR signal inh inconclusive, DT40 TDP1 CPT 13µM
O=C(NCCCN1CCOCC1)c1ccc2c(c1)N(Cc1ccccc1F)C(=O)c1ccccc1S2=O (stereo not given)	BCR signal inh inconclusive
COc1ccc2[nH]cc(CCNc3ncncc3-c3ccccc3Cl)c2c1	DT40 TDP1 no CPT inconclusive, DT40 TDP1 CPT 23µM (no result: MCF10A rerep, IL1B secr inh, BCR signal inh, SW480 rereplic)
COc1cc(-c2nc3cccc(C)n3c2NCC2CCCO2)ccc1O (stereo not given)	DT40 TDP1 no CPT inconclusive
CC(=O)Nc1cccc(-c2nc3ccccc3s2)c1	none
COc1ccc(OC)c(CNC(=O)CCC(=O)N2Cc3cccc(OC)c3Oc3ncccc32)c1	none
CCOc1cc(N2CCOCC2)c(OCC)cc1NC(=O)CCS(=O)(=O)c1ccc(Cl)cc1	DT40 TDP1 no CPT 1.84µM, DT40 TDP1 CPT 4.11µM
COc1ccccc1NC(=O)N(C)C[C@@H]1OCc2cnnn2CCCC(=O)N([C@@H](C)CO)C[C@H]1C	none (no result: MCF10A rerep, BCR signal inh, SW480 rereplic)
CC(=O)CSc1nnc2[nH]c(=O)cc(N)n12	none (no result: MCF10A rerep, IL1B secr inh, SW480 rereplic)
COc1ccc2c(c1)NC(c1ccc(Cl)cc1)=NC(c1cccs1)=N2	DT40 TDP1 CPT 29.1µM (no result: MCF10A rerep, IL1B secr inh, BCR signal inh, SW480 rereplic)
N#Cc1c(-c2ccncc2)c2c([nH]c1=S)CCCC2	MCF10A rerep inconclusive
ClCc1ncc(-c2ccc(Cl)cc2)o1	MCF10A rerep inconclusive, IL1B secr inh inconclusive, DT40 TDP1 no CPT 16µM, BCR signal inh inconclusive, DT40 TDP1 CPT 15µM
O=C(CC1SC(N2CCOCC2)=NC1=O)Nc1cccc(C(F)(F)F)c1 (stereo not given)	BCR signal inh inconclusive
Cc1ccc(C(=O)N2N=C(c3ccccc3O)CC2c2ccccc2)cc1 (stereo not given)	DT40 TDP1 no CPT 20.6µM, DT40 TDP1 CPT inconclusive
O=S(=O)(c1cc(F)ccc1F)N1CCN(c2ccccn2)CC1	SW480 rereplic inconclusive
COc1ccc(C(=O)N/N=C/c2ccc3cccc(OCc4ccccc4)c3n2)cc1	DT40 TDP1 no CPT 8.2µM, BCR signal inh inconclusive, DT40 TDP1 CPT inconclusive
O=C(NCc1ccccc1)C(=O)NCC(c1cccnc1)N1CCN(c2ccccc2)CC1 (stereo not given)	DT40 TDP1 no CPT 13µM, DT40 TDP1 CPT 16.4µM (no result: MCF10A rerep, IL1B secr inh, BCR signal inh, SW480 rereplic)
CC(C)CNC(=O)C1(C)CCN1C(=O)c1ccc(C(C)(C)C)cc1 (stereo not given)	DT40 TDP1 no CPT 8.2µM, DT40 TDP1 CPT 10.3µM (no result: MCF10A rerep, BCR signal inh, SW480 rereplic)
COc1ccc(C(=O)Nc2ccc(-c3nc4ncccc4o3)cc2C)cc1Br	DT40 TDP1 no CPT inconclusive, DT40 TDP1 CPT 10µM (no result: MCF10A rerep, IL1B secr inh, BCR signal inh, SW480 rereplic)
O=C(c1ccc(-c2ccc([N+](=O)[O-])cc2)o1)N1CCCC(C(F)(F)F)C1 (stereo not given)	IL1B secr inh -53, DT40 TDP1 no CPT inconclusive, DT40 TDP1 CPT inconclusive
Cc1ccc(OCC(=O)c2ccc(Cl)s2)c([N+](=O)[O-])n1	MCF10A rerep inconclusive, IL1B secr inh -73, DT40 TDP1 no CPT 13µM, DT40 TDP1 CPT 3.7µM, SW480 rereplic inconclusive
O=C(/C=C/c1cccc(Cl)c1)Nn1c(-c2cccs2)nc2ccccc2c1=O	MCF10A rerep inconclusive, IL1B secr inh -54.9
Cc1ccc(C)c(OCCn2cc(C(=O)O)c3ccccc32)c1	BCR signal inh inconclusive
O=C(N/N=C/c1ccccn1)c1ccc(NC(=O)c2cccc([N+](=O)[O-])c2)cc1	MCF10A rerep inconclusive, DT40 TDP1 no CPT inconclusive
CC(C)Oc1ccc(C(=O)Nc2ccc(-c3nc4ccccc4s3)cc2)cc1	DT40 TDP1 no CPT inconclusive, DT40 TDP1 CPT 10.3µM (no result: MCF10A rerep, IL1B secr inh, BCR signal inh, SW480 rereplic)

Screening data (PubChem BioAssay)
